Assay outcomes: PubChem BioAssay, National Center for Advancing Translational Sciences (NCATS)
Only some compounds are listed: those with a hit (about 10% of all), similar ones and a draw of the others.
IMPase cell inh – cell-permeable inhibitors of inositol monophosphatase (IMPase). P97697. CHO-M1 cells, IP1 accumulation, HTRF TR-FRET ratio. inhibition (IP1 accumulation), % at 46.1 µM. 120,000 tested, under 10 active; active = well fitted curve in the direction sought with a large enough effect in the signal ratio, not every such curve was filed as active; inconclusive = small, poorly fitted or top-dose-only effect, or a change in a side signal; inactive = no such curve, though single readings can be large or run the other way; the % refers to the signal ratio;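 note: cells stimulated with carbachol in lithium chloride buffer; higher means more IMPase inhibition seen as more IP1 and lower FRET ratio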
Target sequence (P97697 whole entry, looked up): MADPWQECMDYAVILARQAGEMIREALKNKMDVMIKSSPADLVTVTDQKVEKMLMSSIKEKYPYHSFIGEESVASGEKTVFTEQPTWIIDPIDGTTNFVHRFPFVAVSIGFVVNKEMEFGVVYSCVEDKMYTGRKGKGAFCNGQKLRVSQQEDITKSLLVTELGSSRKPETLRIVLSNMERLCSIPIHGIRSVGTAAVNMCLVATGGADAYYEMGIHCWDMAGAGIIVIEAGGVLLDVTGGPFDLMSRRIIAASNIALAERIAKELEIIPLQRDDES
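Seeded CHO-M1 cells were dosed with compound at up to 46 uM, stimulated with carbachol for 30 min, then lysed in IP-One detection reagents. Higher IP1 lowers the TR-FRET signal.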
KinaseGlo FLuc – Kinase-Glo luciferase inhibition (counter-screen); Q27757; Kinase-Glo luciferase, ATP luminescence, 8 min; Potency, µM (titrated, usually from 38.3 µM), most hits filed as inhibitors; 0.28% of 200,000 active; active = well fitted inhibition curve with a large enough effect; inconclusive = small, poorly fitted or top-dose-only effect; note: nearly all actives have a fitted effect of over 60% in size
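Recombinant Kinase-Glo luciferase, 10 uM ATP (linear range), luciferin; imidazole pH 7.2 / KCl / MgCl2 / Tween / BSA buffer; 8 min RT; luminescence.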
Lamin A splicing – changes lamin A minigene splicing in HeLa cells. Potency, µM (titrated, usually from 46.1 µM), actives largely listed as inhibitors. AID 1487. 0.01% of 200,000 active. HeLa LMNA splicing GFP/RFP minigene ratio, 48 h; active = well fitted inhibition curve with a large enough effect in the signal ratio, with a control signal flat, not every such curve was filed as active; inconclusive = small, poorly fitted or top-dose-only effect, or effect the other way, or a change in a side signal; the % refers to the signal ratio
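Read-out is the ratio of GFP to DsRed2 object intensity, acquired by 488 nm laser-scanning cytometry on HeLa lamin A-EGFP minigene reporter cells. Compound incubation 48 hrs at 37 °C in Opti-MEM with 2% FBS; DMSO 0.5% final.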
ALDH1A1 inh – inhibitors of human aldehyde dehydrogenase 1A1; AID 1030; 7.3% of 220,000 active; Purified ALDH1A1, NADH fluorescence, propionaldehyde substrate; Potency, µM (titrated, usually from 75.3 µM), hits mostly inhibitors; P00352
Target sequence (P00352 whole entry, looked up): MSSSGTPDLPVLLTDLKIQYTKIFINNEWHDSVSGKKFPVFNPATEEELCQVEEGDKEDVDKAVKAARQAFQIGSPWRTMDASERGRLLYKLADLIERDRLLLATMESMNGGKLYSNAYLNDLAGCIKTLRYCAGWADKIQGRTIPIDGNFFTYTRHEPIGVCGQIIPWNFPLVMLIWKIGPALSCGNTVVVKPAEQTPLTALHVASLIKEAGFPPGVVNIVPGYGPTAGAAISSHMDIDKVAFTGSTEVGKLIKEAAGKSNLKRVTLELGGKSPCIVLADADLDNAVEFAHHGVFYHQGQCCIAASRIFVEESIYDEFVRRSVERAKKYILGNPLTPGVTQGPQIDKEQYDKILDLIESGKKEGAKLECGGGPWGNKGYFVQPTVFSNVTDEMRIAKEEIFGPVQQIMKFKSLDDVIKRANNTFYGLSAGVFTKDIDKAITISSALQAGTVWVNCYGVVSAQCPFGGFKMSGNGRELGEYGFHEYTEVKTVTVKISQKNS
HPGD inh – inhibitors of human 15-hydroxyprostaglandin dehydrogenase (HPGD); P15428; purified HPGD, NADH fluorescence kinetic, PGE2 substrate; Potency, µM, most hits filed as inhibitors; 4.3% of 150,000 active; AID 894
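NADH formation kinetics: reaction with 30 uM PGE2 and 1 mM NAD+ (final), 20 nM enzyme, Tris-HCl pH 8 with Tween 20, after 15 min compound preincubation at room temperature. Fluorescence change, last versus first of five reads.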
PNC assembly inh – inhibitors of perinucleolar compartment assembly. PC3M PTB-GFP, PNC prevalence imaging, 16 h; hits give low values. activity change (PNC), negative = inhibition, % at 10 µM. 3.1% of 140,000 active;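 active = readout at or below -70, meaning at least 70% loss of cells showing the perinucleolar compartment, a nuclear body marking cancer cells; inconclusive = readout between -30 and a set limit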
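Read-out is percentage of cells bearing a perinucleolar compartment, from automated 20x imaging of fixed, Hoechst-stained PC3M PTB-GFP cells. Cells were seeded 4 h, then exposed 16 h to compound (23 nl of library stock) in duplicate plates.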
Numbers stand for hits; 0 = inactive; ? = inconclusive; - = no result shown; ! = a repeat was not active; [ ] = another dose, or the depositor's remark. Unless noted, calls come from the whole dose curve; as a rule, active = well fitted inhibition curve with a large enough effect (not every such curve was filed as active); inconclusive = small, poorly fitted or top-dose-only effect, or another doubt; inactive = no such curve, though single readings can be large or run the other way.

SMILES	IMPase cell inh	KinaseGlo FLuc	Lamin A splicing	ALDH1A1 inh	HPGD inh	PNC assembly inh
CC(=O)O[C@H]1C[C@H]2CC[C@@H]3[C@@H](CC[C@]4(C)[C@H](OC(C)=O)[C@H]([N+]5(C)CCCCC5)C[C@@H]34)[C@]2(C)C[C@H]1[N+]1(C)CCCCC1	0	0	0	0	0	-
COC(=O)C1=Nc2ccccc2/C1=C\c1c(O)n(-c2cc(OC)ccc2OC)c(=O)[nH]c1=O	-	0	0	?	14µM	?
CN(CCC(=O)O)C1=Nc2ccc(Cl)cc2C(c2ccccc2)=[N+]([O-])C1	-	0[7.66 µM]	-	0[13.5 µM]	0	-
O=C(O)C(O)(c1ccc(-c2ccccc2)cc1)c1ccc(-c2ccccc2)cc1	-	0[7.66 µM]	-	0[13.5 µM]	0	-
O=P(Oc1ccccc1)(Oc1ccccc1)C(Nc1ccccc1)c1ccccc1 (stereo not drawn)	0	0	?	0	0	0
COc1cc2c(cc1OC)-c1c(OC)c(OC)c(OC)c3ccnc(c13)C2=O	-	0	?	0	?	-101.5
CN(C)c1ccc(C=C2C(=O)NC(=S)NC2=O)cc1[N+](=O)[O-]	-	0	0	11µM	-	-
CCOC(=O)c1c(/N=C/C2C(=O)NC(=S)NC2=O)sc2c1CCC2	-	0	0	17.8µM	-	-
O=C(O)c1ccc2c(c1)C1C(Cl)C(Sc3ccccc3[N+](=O)[O-])CC1C(c1cccc([N+](=O)[O-])c1)N2 (stereo not drawn)	-	0	-	?	-	-
CCCCN1C(=O)/C(=C/c2ccc(N(C)C)cc2)C(=O)N(Cc2ccco2)C1=O	0	0	0	0.71µM	25µM	0
C=CCN1C[C@@H](C)N([C@H](c2ccc(C(=O)N(CC)CC)cc2)c2cccc(OC)c2)C[C@H]1C	0	-	-	-	-	-
CC(C)(C)C(=O)CP(=O)(O)O	-	0[7.66 µM]	-	0[13.5 µM]	0	-
COc1ccc2c(c1)[C@]13CCCC[C@@H]1[C@H](C2)NCC3	0	-	-	-	-	-
COc1cc2ccccc2c2cc([N+](=O)[O-])oc12	-	0[7.66 µM]	-	0[13.5 µM]	0	-
Cc1cccc(N2C(=O)/C(=C/c3ccc(N4CCN(C)CC4)o3)C(=O)NC2=S)c1C	-	0	0	14µM	0	0
CN(CC(=O)N[C@H](CO)Cc1ccccc1)C(=O)[C@H](CCS(C)=O)NC(=O)[C@@H](N)Cc1ccc(O)cc1 (stereo partly drawn)	-	-	-	0	-	-
CC1(C)CSC(Nc2ccc(F)c(Cl)c2)=N1	0	0	?	0	0	0
CN1C2CCC1CC(NC(=O)c1nn(C)c3ccccc13)C2 (stereo not drawn)	-	0	0	0	0	-
CCCCN1C(=O)/C(=C\c2ccco2)C(=O)N(CCc2ccccc2)C1=O	0	0	0	0	32µM	0
O=C1NC(=O)C(=Cc2ccccc2Oc2ccc(F)cc2)C(=O)N1	-	0	-	?	-	-
COc1cccc(C(C#N)N2CCCCC2)c1O (stereo not drawn)	0	0	0	0	2.2µM	0
CCC(C)N=Cc1c(O)n(-c2ccccc2)c(=O)[nH]c1=O (stereo not drawn)	0	0	0	?	?	0
COc1ccc(OC)c(-n2c(O)c(C=Nc3c(C)n(C)n(-c4ccccc4)c3=O)c(=O)[nH]c2=O)c1	-	0	0	0	0	0
COc1cc(Cc2ccc(N)c(OC)c2)ccc1N	-	0	0	?	0	-113
O=[As](O)(O)c1ccc2nc3cc([As](=O)(O)O)ccc3nc2c1	-	0[7.66 µM]	-	0[13.5 µM]	0	-
SMILES	IMPase cell inh	KinaseGlo FLuc	Lamin A splicing	ALDH1A1 inh	HPGD inh	PNC assembly inh
COP(=S)(OC)Oc1ccc([N+](=O)[O-])cc1	-	0	?	20µM	0	-
NC(N)=Nc1ccc2[nH]c3c(c2c1)C[C@]1(O)[C@@H]2Cc4ccc(O)c5c4[C@]1(CCN2CC1CC1)[C@H]3O5	0	-	-	-	-	-
CC(C)n1cc2c3c(cccc31)[C@@H]1C[C@H](C(=O)O[C@@H](C)[C@H](C)O)CN(C)[C@H]1C2	0	-	-	-	-	-
O=C1NC(=O)N(c2ccccc2)C(=O)/C1=C\C=C\c1ccccc1	-	-	?	10µM	-	-
Cc1ccccc1-n1c(O)c(/C=C2/C(c3ccccc3)=Nc3ccccc32)c(=O)[nH]c1=O	0	0	?	?	28µM	?
Cc1cccc(NC(=O)c2cccc(NS(=O)(=O)c3ccc(Cl)cc3)c2)c1	0	0	?	?	13µM	0
NS(=O)(=O)c1ccc(-c2ccc([As](=O)(O)O)cc2)cc1	-	0[7.66 µM]	-	0[13.5 µM]	0	-
Cc1c(C=O)c2ccccc2n1Cc1cccc(F)c1	-	0	0	0	0	?
CCCCOCC1CO1 (stereo not drawn)	-	-	-	0	0	-
N[C@]1(C(=O)O)CC[C@@H](C(=O)O)C1 (racemic)	-	-	-	0	-	-
CN1C(=O)C(Cc2c[nH]c3ccccc23)C(=O)N(C)C1=O	0	0	0	14µM	?	0
COc1ccc(C(c2ccc(OC)cc2)C(Cl)(Cl)Cl)cc1	-	0	0	14µM!	0	-
CCCCCCCCCc1ccc(O)cc1	-	0	?	100µM	0	-
CS(=O)(=O)c1ccc([C@H](O)[C@H](CF)NC(=O)C(Cl)Cl)cc1	0	0	?	0	0	-
C=CCc1cc(C=C2C(=O)N(C)C(=O)N(C)C2=O)cc(OCC)c1OCc1ccccc1	-	0	0	25µM	14µM	-114
CN(C)c1ccc(N=O)cc1	-	-	-	0.4µM	0	-
CC(C)OC(=O)Nc1cccc(Cl)c1	-	0	0	0	13µM	-
O=C1NC(=O)C(=Cc2csc3ccccc23)C(=O)N1	-	-	-	10µM	-	-
CC[C@@H]1[C@@H]2Cc3ccc(O)cc3[C@@]1(CC)CCN2C	-	0[7.66 µM]	-	0[13.5 µM]	0	-
CN(C)[C@@H]1C(=O)C(C(N)=O)=C(O)[C@]2(O)C(=O)C3=C(O)c4c(O)cccc4[C@@](C)(O)[C@H]3[C@H](O)[C@@H]12	0	0	?	?	?	-
CC12CN3CC(C)(CN(C1)C3c1cccnc1)C2=O (stereo not drawn)	0	0	0	0	0	0
COP(=S)(OC)SCN1C(=O)c2ccccc2C1=O	0	0	0	?	20µM	0
N#CCBr	-	-	-	0	0	-
COC(=O)c1ccc(N2C(=O)CC(N3CCC(n4c(=O)[nH]c5ccccc54)CC3)C2=O)cc1 (stereo not drawn)	0	0	0	10µM	0	0
CCOc1ccccc1N=C1SCCCN1C	0	0	0	0	0	0
CCN(CC)C(=O)c1ccc(NC(=O)CSc2nnnn2-c2cc(OC)ccc2OC)cc1	0	0	0	8.9µM	8.9µM	0
N#CC1(c2ccccc2)CCN(C2CC(=O)N(c3ccc(F)cc3)C2=O)CC1 (stereo not drawn)	-	0	-	32µM	-	-
O=C1NC(=O)N(Cc2cccs2)C(=O)/C1=C/c1ccc(N2CCOCC2)cc1	-	0	0	7.1µM	-	-
O=C1NC(=O)N(Cc2ccccc2)C(=O)/C1=C\c1ccco1	-	0	?	?	-	-
CCOCCOC(C)=O	-	-	-	?	0	-
